Results filed as inconclusive are left out. A call without a number means that no potency is given here. Calls of active or inactive are those of the source. The call rests on the fitted dose curve; in most records, active means well fitted curve in the direction sought with a large enough effect; inconclusive means small, poorly fitted or top-dose-only effect, or another doubt; inactive means no such curve, though single readings can be large or run the other way.
What was measured:
[1] = molecular target: T1, Hexokinase-4 (Homo sapiens) + Glucokinase regulatory protein (Homo sapiens) (UniProt P35557+Q14397); experiment: qHTS assay for inhibitors of recombinant human GCK-GKRP interaction: ADP-Glo assay (AID 743206)
T1 sequence (P35557 whole entry, looked up): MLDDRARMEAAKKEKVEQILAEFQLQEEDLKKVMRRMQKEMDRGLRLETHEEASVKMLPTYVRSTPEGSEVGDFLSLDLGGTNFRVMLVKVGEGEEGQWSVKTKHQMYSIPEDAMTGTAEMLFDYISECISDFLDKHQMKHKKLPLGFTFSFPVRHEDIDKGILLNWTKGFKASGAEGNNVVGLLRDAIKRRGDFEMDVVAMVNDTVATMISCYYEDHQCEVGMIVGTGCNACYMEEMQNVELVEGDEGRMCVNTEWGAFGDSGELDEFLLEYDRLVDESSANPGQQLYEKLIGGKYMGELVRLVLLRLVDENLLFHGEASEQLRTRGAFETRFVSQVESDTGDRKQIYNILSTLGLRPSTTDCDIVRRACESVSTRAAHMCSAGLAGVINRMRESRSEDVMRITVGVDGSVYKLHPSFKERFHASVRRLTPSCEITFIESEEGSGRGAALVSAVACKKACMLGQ
T1 sequence (Q14397 whole entry, looked up): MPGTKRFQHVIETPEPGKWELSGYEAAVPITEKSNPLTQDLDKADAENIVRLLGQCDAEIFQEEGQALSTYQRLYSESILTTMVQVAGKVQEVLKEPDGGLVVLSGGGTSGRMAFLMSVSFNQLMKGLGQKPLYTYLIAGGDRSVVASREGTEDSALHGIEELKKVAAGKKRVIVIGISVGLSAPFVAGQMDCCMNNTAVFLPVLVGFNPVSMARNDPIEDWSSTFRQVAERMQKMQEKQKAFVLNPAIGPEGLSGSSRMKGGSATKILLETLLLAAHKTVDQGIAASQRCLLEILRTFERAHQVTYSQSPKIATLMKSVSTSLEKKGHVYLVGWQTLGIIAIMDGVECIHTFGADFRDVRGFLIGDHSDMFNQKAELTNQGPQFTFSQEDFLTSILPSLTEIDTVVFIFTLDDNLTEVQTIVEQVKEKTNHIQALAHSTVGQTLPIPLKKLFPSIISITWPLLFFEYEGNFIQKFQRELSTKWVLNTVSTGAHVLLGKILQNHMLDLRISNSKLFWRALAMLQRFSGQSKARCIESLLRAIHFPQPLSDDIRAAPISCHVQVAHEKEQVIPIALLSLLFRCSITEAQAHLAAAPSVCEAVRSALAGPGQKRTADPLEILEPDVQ
Summary of the method: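 GST-GCK and FLAG-GKRP (15 nM each in the dispensed mix, with 2 uM S6P) react with 0.4 mM ATP and 5 mM glucose (final) in Hepes pH 7.6 for 60 min at room temperature. ADP is measured by ADP-Glo luminescence.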

[2] = molecular target: T1, Hexokinase-4 (Homo sapiens) + Glucokinase regulatory protein (Homo sapiens); experiment: qHTS assay for inhibitors of recombinant human GCK-GKRP interaction: HTRF assay (AID 743207)
Summary of the method: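 GST-GCK and FLAG-GKRP (5 nM each) were combined with 2 uM S6P in pH 7.1 Hepes/MgCl2/KCl/DTT buffer, then compound and anti-FLAG XL665/anti-GST K antibodies were added. After 60 min at room temperature, HTRF 665/615 nm emission was read.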

[3] = qHTS Assay for Identifying Gametocytocidal Compounds (AID 743244);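 further: actives lower the fluorescent signal which means gametocytes are killed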; settings: P. falciparum 3D7 stage III-V gametocytes, alamarBlue, 72 h; max response: stronger effect = lower value
Summary of the method: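 P. falciparum 3D7 stage III–V gametocytes (20,000 cells/well) were exposed to compounds for 72 h at 37 °C, 5% CO2. AlamarBlue was then added for 24 h; decreased resorufin fluorescence (Ex 525/Em 598 nm) indicated loss of viability.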

SMILES	Potency [1]	Potency [2]	max response [3]
Nc1nc2c(nc(Br)n2C2OC3COP(=O)(O)O[C@@H]3C2O)c(=O)[nH]1 (some centres undefined)	inactive	inactive	9.58% (inactive)
Cn1c(=O)c2[nH]c(-c3ccc(S(=O)(=O)O)cc3)nc2n(C)c1=O	inactive	inactive	26.7% (inactive)
N[C@@H](Cc1ccc(O)c(I)c1)C(=O)O	inactive	inactive	31.3% (inactive)
CCCCCCC/C=C\CCCCCCCCC(=O)O	inactive	inactive	37.6% (inactive)
Nn1nnc2ccccc21	inactive	inactive	16.9% (inactive)
O=C1Cc2c([nH]c3ccc(Br)cc23)-c2ccccc2N1		inactive	
Cn1c(=O)c2c(nc(/C=C/c3cccc(Cl)c3)n2C)n(C)c1=O	inactive	inactive	
N[C@@H](CCCC(=O)O)C(=O)O	inactive	inactive	28.3% (inactive)
N#C/C(=C\c1ccc(O)c(O)c1)C(=O)NCCCNC(=O)/C(C#N)=C/c1ccc(O)c(O)c1	inactive	inactive	5.33% (inactive)
O=c1[nH]c2ccccc2c2ccccc12	inactive	inactive	36% (inactive)
CCCCC[C@H](CC(=O)NO)C(=O)N[C@H](C(=O)N1CCC[C@H]1CO)C(C)C	inactive	inactive	14.1% (inactive)
N[C@H](C(=O)O)[C@H](O)C(=O)O	inactive	inactive	13.2% (inactive)
Cn1ccnc1	inactive	inactive	14.7% (inactive)
COc1cc(C(O)C(=O)O)ccc1O (centres undefined)	inactive	inactive	20.3% (inactive)
N=C(N)c1ccccc1	inactive	inactive	17.2% (inactive)
CC1=C(C(=O)O)N2C(=O)[C@@H](NC(=O)C(N)C3=CCC=CC3)[C@H]2SC1 (some centres undefined)	inactive	inactive	
N=C(N)SCCN	inactive	inactive	-1.63% (inactive)
CC(C)Cn1c(=O)n(C)c(=O)c2[nH]cnc21		inactive	4.24% (inactive)
COc1cc(/C=C(\C#N)C(=O)Nc2nnc(C(F)(F)F)s2)ccc1OCc1ccc(C(F)(F)F)cc1C(F)(F)F	inactive	inactive	5.8% (inactive)
O=C(O)c1ccccc1Nc1ccccc1	inactive	inactive	
COc1cc(N)c(Cl)cc1C(=O)OCCN1CCCCC1	inactive	inactive	4.04% (inactive)
[Li+]	inactive	inactive	24.7% (inactive)
Nc1ccc(N2C(=O)c3ccccc3C2=O)c(Cl)c1	inactive	inactive	6.35% (inactive)
Cc1nc2n(c(=O)c1CCN1CCC(c3noc4cc(F)ccc34)CC1)CCCC2O (centres undefined)	inactive	inactive	7.08% (inactive)
O[Si](CCCN1CCCCC1)(c1ccc(F)cc1)C1CCCCC1 (centres undefined)		inactive	
NCCCCN		inactive	15.5% (inactive)
Nc1ncnc2c1nc(Br)n2C1OC2COP(=O)(O)O[C@@H]2C1O (some centres undefined)	inactive	inactive	31.4% (inactive)
O=c1[nH]ccc2c(O)cccc12		inactive	22.6% (inactive)
